# ± gives the standard deviation of the averaged measurements.
# Tests used:
# Assay in all cases: promoter activity interaction Z-score (Lux/OD deviation from empty-vector control); higher = stronger promoter induction by the compound
# [1] = test system: E. coli BW25113 acrABp lux reporter
# In short: (§1)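 Four 1:2 dilutions of each compound were tested in biological duplicates on E. coli BW25113 carrying low-copy luxCDABE promoter reporters, either wild type or deleted for one of three genes. Cultures of 40 µl LB Lennox in 384-well plates were kept at 37°C and read for OD600 and luminescence every 30 min for 12 h. Integration windows were 0–8 h for wild type and 1–9 h for deletion strains, and wells under 10% of the median growth value were discarded. The score is a Z-transformed residual of growth-normalised luminescence relative to a control fit.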
# [2] = test system: E. coli BW25113 micFp lux reporter
# In short: as §1
# [3] = test system: E. coli BW25113 ompFp lux reporter
# In short: as §1
# [4] = 0.02 µg/ml, genetic background: wild type
# [5] = 0.02 µg/ml, genetic background: ΔmarA
# [6] = 0.02 µg/ml, genetic background: Δrob
# [7] = 0.02 µg/ml, genetic background: ΔsoxS
# [8] = 0.04 µg/ml, genetic background: wild type
# [9] = 0.04 µg/ml, genetic background: ΔmarA
# [10] = 0.04 µg/ml, genetic background: Δrob
# [11] = 0.04 µg/ml, genetic background: ΔsoxS
# [12] = 0.079 µg/ml, genetic background: wild type
# [13] = 0.079 µg/ml, genetic background: ΔmarA
# [14] = 0.079 µg/ml, genetic background: Δrob
# [15] = 0.079 µg/ml, genetic background: ΔsoxS
# [16] = 0.16 µg/ml, genetic background: wild type
# [17] = 0.16 µg/ml, genetic background: ΔmarA
# [18] = 0.16 µg/ml, genetic background: Δrob
# [19] = 0.16 µg/ml, genetic background: ΔsoxS
structure (smiles),measurement,setting,value
C[C@@H](O)[C@H]1C(=O)N2C(C(=O)O)=C(SCCNC=N)C[C@H]12 [Imipenem],promoter activity interaction Z-score,[1]; [4],0.313 ± 0.12
same,promoter activity interaction Z-score,[1]; [5],1.28 ± 1.8
same,promoter activity interaction Z-score,[1]; [6],0.353 ± 0.18
same,promoter activity interaction Z-score,[1]; [7],0.0665 ± 0.11
same,promoter activity interaction Z-score,[1]; [8],0.296 ± 0.28
same,promoter activity interaction Z-score,[1]; [9],0.881 ± 0.37
same,promoter activity interaction Z-score,[1]; [10],0.492 ± 0.11
same,promoter activity interaction Z-score,[1]; [11],-0.0993 ± 0.31
same,promoter activity interaction Z-score,[1]; [12],0.282 ± 0.4
same,promoter activity interaction Z-score,[1]; [13],-0.701 ± 0.22
same,promoter activity interaction Z-score,[1]; [14],0.209 ± 0.086
same,promoter activity interaction Z-score,[1]; [15],0.325 ± 0.52
same,promoter activity interaction Z-score,[1]; [16],0.0724 ± 0.69
same,promoter activity interaction Z-score,[1]; [17],-0.226 ± 0.46
same,promoter activity interaction Z-score,[1]; [18],0.107 ± 0.094
same,promoter activity interaction Z-score,[1]; [19],0.865 ± 0.24
same,promoter activity interaction Z-score,[2]; [4],-0.142 ± 0.16
same,promoter activity interaction Z-score,[2]; [5],0.0296 ± 0.051
same,promoter activity interaction Z-score,[2]; [6],-0.0038 ± 0.09
same,promoter activity interaction Z-score,[2]; [7],-0.119 ± 0.17
same,promoter activity interaction Z-score,[2]; [8],0.0424 ± 0.3
same,promoter activity interaction Z-score,[2]; [9],0.0155 ± 0.0044
same,promoter activity interaction Z-score,[2]; [10],0.104 ± 0.069
same,promoter activity interaction Z-score,[2]; [11],-0.24 ± 0.14
same,promoter activity interaction Z-score,[2]; [12],-0.145 ± 0.082
same,promoter activity interaction Z-score,[2]; [13],-0.07 ± 0.02
same,promoter activity interaction Z-score,[2]; [14],-0.0557 ± 0.0065
same,promoter activity interaction Z-score,[2]; [15],0.206 ± 0.3
same,promoter activity interaction Z-score,[2]; [16],-0.0706 ± 0.42
same,promoter activity interaction Z-score,[2]; [17],-0.131 ± 0.072
same,promoter activity interaction Z-score,[2]; [18],-0.0161 ± 0.083
same,promoter activity interaction Z-score,[2]; [19],0.512 ± 0.49
same,promoter activity interaction Z-score,[3]; [4],0.592 ± 0.022
same,promoter activity interaction Z-score,[3]; [5],0.885 ± 0.097
same,promoter activity interaction Z-score,[3]; [6],0.602 ± 0.084
same,promoter activity interaction Z-score,[3]; [7],0.271 ± 0.35
same,promoter activity interaction Z-score,[3]; [8],0.679 ± 0.22
same,promoter activity interaction Z-score,[3]; [9],0.662 ± 0.21
same,promoter activity interaction Z-score,[3]; [10],0.743 ± 0.19
same,promoter activity interaction Z-score,[3]; [11],0.276 ± 0.85
same,promoter activity interaction Z-score,[3]; [12],0.372 ± 0.28
same,promoter activity interaction Z-score,[3]; [13],0.257 ± 0.3
same,promoter activity interaction Z-score,[3]; [14],0.789 ± 0.66
same,promoter activity interaction Z-score,[3]; [15],0.142 ± 0.038
same,promoter activity interaction Z-score,[3]; [16],0.851 ± 0.33
same,promoter activity interaction Z-score,[3]; [17],1.19 ± 0.16
same,promoter activity interaction Z-score,[3]; [18],1.34 ± 0.058
same,promoter activity interaction Z-score,[3]; [19],1.39 ± 0.5

# From the supplement of paper PMC12282887
